Screening data from PubChem BioAssay.
Nrf2 ARE act: Nrf2 pathway activation; AREc32 ARE-luciferase reporter (MCF7-derived line), luminescence, 24 h; Potency, µM (highest dose often 46.1 µM), for inactives: top-dose activation, hits mostly activators; 410,000 compounds, 0.31% hits; also: % of control where 0% means no effect; nearly all actives have a fitted effect of over 65% in size
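Steps: seed AREc32_Fluc cells (1000/well, 5% FBS OPTI-MEM); incubate overnight at 37 deg C; add 23 nL compound; incubate 24 hr; add Steady-Glo; hold 30 min RT; read luminescence.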
Nrf2 block: blocks Nrf2 signaling; 360,000 compounds, 2.1% hits; A549 ARE-Fluc reporter, luciferase luminescence, 18-24 h; Potency, µM (highest dose often 46 µM), inactives show top-dose activity change, negative = inhibition, hits mostly inhibitors; also: % is scaled to controls: 0 for no effect and ±100 for the full control effect; nearly all actives have a fitted effect of over 60% in size
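Cells were seeded and rested 2 h, then exposed to compounds for 18-24 h. CellTiter-Fluor was read first as a viability measure. BugLite was added 15 min before the final luminescent read of ARE-luciferase activity in A549 cells.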
TGFb inhibitor: inhibitors of TGF-b signaling; Potency, µM (highest dose often 46.1 µM), without a hit: at the top dose activity, negative = inhibition, usual class: inhibitors; HepG2 CAGA-GFP TGF-b/SMAD3 reporter, GFP fluorescence, 18 h; TGF-beta stimulated, 500 pg/mL final; AID 588855; 410,000 compounds, 1.2% hits; also: % is scaled to controls: 0 for no effect and ±100 for the full control effect; nearly all actives have a fitted effect of over 65% in size
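TGF-beta reporter screen: HEPG2 CAGA-GFP, 1% FBS, 500 pg/mL TGF-beta final, 18 h; per-cell GFP summed per well; curves fitted and categorized by class.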
A549 viability: A549 cytotoxicity, counter-screen for Nrf2 inhibitors; A549 ARE-Fluc cells, CellTiter-Fluor viability, 18-24 h; Potency, µM (series often up to 46 µM), inactives show top-dose activity change, negative = cytotoxicity, usual class: inhibitors; 390,000 compounds, 0.16% hits; also: % is scaled to controls: 0 for no effect and ±100 for the full control effect
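A549 ARE_Fluc cells in 5% FBS OPTI-MEM were exposed to compounds in concentration-response for 18-24 h at 37 deg C. Viability was read by CellTiter-Fluor fluorescence (Ex 405/Em 525) after 30 min, before the luciferase read.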
HepG2 viability: HepG2 cytotoxicity, counter-screen for TGF-b inhibitors; HepG2 CAGA-GFP viability, ATP luminescence, 18 h; Potency, µM (highest dose often 46.1 µM), without a hit: at the highest dose activity change, negative = cytotoxicity, actives largely listed as cytotoxic; 410,000 compounds, 0.76% hits; AID 588856
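HepG2 CAGA-GFP cells (1000/well, DMEM with 1% FBS) received compound, then TGF-beta at 500 pg/mL final, and were incubated 18 hours at 37 degrees C. Viability was read by CellTiter-Glo luminescence. Media-only wells were set as complete cell-killing and DMSO as no toxicity.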
The depositor's hits bear a star; ? = inconclusive; · = no result given. A selection: hits, their analogues and other compounds. The true share with any hit is near 3.6%. Calls follow the shape of the dose curve; as a rule, active = well fitted curve in the direction sought with a large enough effect; inconclusive = small, poorly fitted or top-dose-only effect, or another doubt; inactive = no such curve, though single readings can be large; an effect the other way counts as inactive or inconclusive. Potency is read from the fitted curve at half-maximal effect.

SMILES	Nrf2 ARE act	Nrf2 block	TGFb inhibitor	A549 viability	HepG2 viability
COc1ccc(Nc2nnc(-c3ccccc3)c3ccccc23)cc1C(=O)N1CCCCC1	-0.2%	-13.4%	-26.7%	-7.3%	-12.1%
c1ccc2oc(-c3ccc4nc[nH]c4c3)nc2c1	?	·	0.7%	-1.2%	-10.8%
Nc1nc2c(s1)CCc1c-2cnn1-c1ccccc1	-2.9%	?	17.8µM*	-9.8%	-120.7%
COc1cc(/C=C(\C#N)c2nc3ccccc3s2)cc([N+](=O)[O-])c1O	0.6%	?	6.1%	20.6µM*	-19.1%
Nc1nccc(/C=C/c2c(F)cccc2Cl)n1	10µM*	?	-26.6%	6.3%	-1.1%
CC(C)CCNC1=NCCCCC1	0.1%	-2.0%	?	3.3%	11.2µM*
COc1ccc(C(CNC(=O)c2ccc(-c3ccccc3Cl)o2)N2CCCC2)cc1 (stereo unspecified)	0.4%	·	?	·	11.2µM*
COc1cccc(CN(C)C(=O)c2cccc(S(=O)(=O)N3CCN(c4ccccc4)CC3)c2)c1	3.7%	·	-27.5%	·	-9.9%
N#Cc1cccc2c1-c1ccccc1/C2=N/NC(N)=S	0.0%	?	5.01µM*	?	7.08µM*
Nc1[nH]n2c(=O)c3c(nc2c1N=Nc1ccccc1)CCCC3	0.4%	·	-0.4%	13µM*	-19.5%
C=CCNC(=O)C1CC1(c1cccc(C)c1)c1cccc(C)c1 (stereo unspecified)	-0.1%	-10.8%	-0.2%	2.8%	7.7%
COc1ccccc1CCNC(=O)c1nc(-c2cccs2)no1	3.8%	?	2.5%	15.0%	1.1%
COC(=O)C1=C(C)N(CCCC(=O)O)C(=O)NC1c1ccc(C(F)(F)F)cc1 (stereo unspecified)	-0.9%	-6.9%	-24.4%	-2.4%	-1.1%
COC(=O)c1cc(-c2ccc(OC)cc2F)nc2nc(SC)[nH]c(=O)c12	-0.1%	-16.9%	1.9%	3.5%	-37.2%
COc1cccc(/C=N/n2c(N)c(S(=O)(=O)c3cccs3)c3nc4ccccc4nc32)c1	-0.2%	?	16.3%	-1.5%	-26.2%
CC(C)CC(COCc1ccc(Cl)cc1)N1CCN(C(=O)c2ccc(Cl)cc2Cl)CCC1=O (stereo unspecified)	-0.8%	20.6µM*	?	?	-22.6%
CN(C)/C=N/C1=C(C#N)C(c2cccs2)c2ccc3ccccc3c2O1 (stereo unspecified)	8.91µM*	?	-18.3%	?	-14.6%
CC(=O)NCCNc1nc2cc(-c3ccccc3)sc2c(=O)n1C	1.2%	·	9.1%	·	-8.2%
CN(C)S(=O)(=O)c1cccc(NC(=O)Cc2ccc(-c3ccccc3)cc2)c1	3.4%	13µM*	?	?	-19.7%
CCc1cc(SC#N)cc(CC)c1NC(=O)CCl	?	?	7.94µM*	?	-81.3%
COc1cccc(C(=O)NNC(=O)Cc2ccc(Cl)cc2)c1	-0.8%	3.8%	7.4%	4.3%	-15.6%
CN1C=C/C(=C\c2cc[n+](C)c3ccccc23)c2ccccc21	-0.5%	5.8µM*	?	?	-49.5%
O=C(O)c1ccc2nc(-c3ccccc3)c(-c3ccccc3)nc2c1	0.2%	?	4.0%	-6.5%	4.2%
COc1ccc(C2=NN(C(=O)CCC(=O)O)C(c3ccc(F)cc3)C2)cc1 (stereo unspecified)	2.7%	-28.3%	7.8%	-1.7%	-14.4%
CCO[C@H]1OC(C(=O)NCc2ccccc2)=C[C@@H](c2ccc(C(F)(F)F)cc2)[C@@H]1CCCO	0.1%	-5.9%	?	0.2%	-1.5%
CCCCCCCCCC[n+]1ccc(/C=C/c2c[nH]c3ccccc23)c2ccccc21	·	·	7.08µM*	·	12.6µM*
CCCCCCCCCS(=O)(=O)N/N=C/c1cccc([N+](=O)[O-])c1	-0.2%	?	?	-24.2%	-84.5%
Cc1nnc(NC(=O)C2CCCN(S(=O)(=O)c3ccccc3C(F)(F)F)C2)s1 (stereo unspecified)	-0.5%	-28.9%	?	1.2%	-7.4%
